PP1 counter: PP1-alpha phosphatase inhibitors, primary screen, counter-screen for PP5 inhibitor project, biochemical, fluorescence, OMFP substrate, single point; purified PP1alpha; AID 2235, 2010; inhibition, % at 6.7 µM; Serine/threonine-protein phosphatase PP1-alpha catalytic subunit (Homo sapiens), P62136; 320,000 compounds, 0.9% hits;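 active = inhibition above the mean inhibition of all tested compounds plus 3 SD, computed separately for each screening campaign, cut at about 15% in these data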
Target sequence (P62136 whole entry, looked up): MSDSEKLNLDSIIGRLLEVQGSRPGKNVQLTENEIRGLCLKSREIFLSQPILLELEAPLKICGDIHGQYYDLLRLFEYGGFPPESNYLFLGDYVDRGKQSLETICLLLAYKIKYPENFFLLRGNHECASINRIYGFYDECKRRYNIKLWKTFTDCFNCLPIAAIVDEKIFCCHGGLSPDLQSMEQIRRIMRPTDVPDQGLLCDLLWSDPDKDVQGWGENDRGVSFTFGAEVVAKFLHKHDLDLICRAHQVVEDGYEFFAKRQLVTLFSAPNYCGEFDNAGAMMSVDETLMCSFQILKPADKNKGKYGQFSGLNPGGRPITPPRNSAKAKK
KLK7 zymogen act: proKLK7 zymogen activators, primary screen, biochemical, fluorescence intensity. purified proKLK7, EDANS-DABCYL substrate fluorescence; 100% is mature enzyme control, 0% vehicle. 370,000 compounds, 0.9% hits. activation, % at 7 µM;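 active = activation above the mean of all tested compounds plus 3 SD, computed per campaign excluding outliers beyond control limits, cut at about 13% in these data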
PP5 inh: PP5 phosphatase inhibitors, primary screen, biochemical, fluorescence | Serine/threonine-protein phosphatase 5 (Homo sapiens), P53041 | purified PP5c, OMFP substrate fluorescence | inhibition, % at 6.7 µM | 320,000 compounds, 0.18% hits | AID 1987, 2009;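 active = inhibition above the campaign's mean inhibition across all tested compounds plus 3 SD, cut at about 9.5% in these data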;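 also: 0% = DMSO only and 100% = 100 µM cantharidin control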
NR1D1 modulator: modulators of Rev-erb alpha DNA binding, primary screen, biochemical, FITC-DNA, fluorescence polarization, uHTS. Nuclear receptor subfamily 1 group D member 1 (Homo sapiens), P20393. Rev-erbα–FITC-DNA binding, 90 min. activity, % at 10 µM. 370,000 compounds, 0.79% hits. AID 1259318, 2017;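 active = activity above about 14%, limit read from the data; passing the limit was not always enough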;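 also: 0% = DMSO wells with 35 nM protein and 100% = DMSO wells with 750 nM protein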
JMJD2C inh: inhibitors of GASC-1 histone demethylase, primary screen, biochemical, fluorescence, DELFIA europium; Lysine-specific demethylase 4C (Homo sapiens), Q9H3R0; GST-JMJD2C(1-420) H3K9me3 demethylation; inhibition, % at 2.35 µM; 330,000 compounds, 0.069% hits;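 active = more than half of a compound's replicate wells show inhibition beyond 50%, single wells judged on their own value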;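 also: signal counts dimethyl H3K9 product captured on neutravidin plate; 0% = median of DMSO wells and 100% = 0.3 times that DMSO median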
PG9 binder: binders of HIV-1 gp120 antibody PG9, primary screen, biochemical, TR-FRET; HIV-1 gp120 / PG9 antibody interaction; TR-FRET gp120-PG9 antibody binding; inhibition, % at 6.7 µM; 360,000 compounds, 0.43% hits; in the data active = inhibition above about 8.5%
proKLK7 act conf: proKLK7 zymogen activators, confirmation, biochemical, fluorescence intensity, triplicate; shares compounds with KLK7 zymogen act; purified proKLK7, EDANS-DABCYL substrate fluorescence; scaled: vehicle 0, mature enzyme 100; activation, % at 7 µM; 3,200 compounds, 68% hits;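 active = activation, as change over the incubation, above the mean of all tested compounds plus 3 SD, cut at about 13% in these data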
EDANS-DABCYL int: EDANS-DABCYL substrate optical interference, artefact control for kallikrein-7 zymogen activator project, biochemical, fluorescence intensity, high throughput; shares compounds with KLK7 zymogen act; no enzyme, 4 h; solvent 0%, active enzyme control 100%; activation, % at 7 µM; 3,200 compounds, 80% hits; AID 686952, 2013;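 active = activation above the all-compound mean plus 3 SD, ignoring values outside control-based bounds, cut at about 4.8% in these data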;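 also: value is the 4 h activation minus the activation read at time zero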
EDANS interf: optically interferes with EDANS-DABCYL fluorescence, kallikrein-7 activator counter-screen; shares compounds with KLK7 zymogen act; EDANS-DABCYL peptide fluorescence interference, no enzyme; EC50, µM; 250 compounds, 20% hits; AID 720493;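 active = compounds that raise the fluorescence signal in this interference counterscreen, with EC50 at or below 10 µM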;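 also: intact quenched peptide substrate alone read at 355 nm excitation and 520 nm emission; signal is fluorescence gain from T0 to T4 after four hours at room temperature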
* marks the source's active call; other numbers are inactive results; i = inactive; . = no result given. A selection: hits, their analogues and other compounds. The true share with any hit is near 2.8%.

SMILES | PP1 counter | KLK7 zymogen act | PP5 inh | NR1D1 modulator | JMJD2C inh | PG9 binder | proKLK7 act conf | EDANS-DABCYL int | others
CN(c1ccccc1)c1nc(N2CCCC2)nc(-n2ccnc2)n1 | 12.4 | 0.1 | 1.4 | 10.3 | 19.3 | 2.2 | . | .
COC(=O)C1=C(C)N(Cc2ccccc2C(F)(F)F)C(=NCc2ccccc2C(F)(F)F)NC1c1ccc(C(F)(F)F)cc1 (centres undefined) | . | 0.4 | . | 1.2 | . | -1.1 | . | .
CCCCNC(=O)C[C@H]1C[C@@]2(C(=O)OC)C(=C[C@H](C(C)(C)C)O[C@@H]2C)N(Cc2ccc3c(c2)OCO3)C1=O | . | 0.2 | . | -6.3 | . | -0.3 | . | .
CCN(CC)CCNC(=O)c1cc2c(=O)n(C)c3ccccc3c2s1 | -1.6 | 26.7* | 0.7 | -1.2 | 1.7 | 0.0 | -10.0 | -18.0
O=S(=O)(c1ccc(-c2cn3ccccc3n2)cc1)N1CCOCC1 | -4.8 | 16.4* | -1.4 | -1.1 | 26.3 | 1.6 | 19.0* | 16.1* | EDANS interf=>69.5
CCNC(=S)N/N=C/c1cccc(/C=N/NC(=S)NCC)c1 | -2.3 | 0.1 | 0.0 | -14.6 | 14.4 | -3.1 | . | .
Cc1cc(N2CCN(C)CC2)nc2ccc(NC(=O)c3ccc4c(c3)OCO4)cc12 | 0.1 | 19.3* | 1.7 | -0.7 | -9.4 | -3.9 | 6.8 | 6.9*
CCOC1=C2[C@H](c3ccccc3)N(S(=O)(=O)c3ccc(C)cc3)[C@H](C(C)C)[C@H]2C(C#N)(C#N)C(C#N)(C#N)C1 | . | -1.3 | . | -1.1 | . | -0.3 | . | .
COc1ccc(OC)c(S(=O)(=O)CC(=O)c2cc3ccccc3oc2=O)c1 | . | -0.3 | . | -5.0 | . | -1.0 | . | .
CCOc1cccc(/C=N\NC(=O)c2cnccn2)c1O | . | 0.1 | . | -6.7 | . | . | . | .
CCNC(=O)COC(=O)c1cc(-c2ccco2)nc2ccccc12 | 0.9 | 120.7* | 0.3 | -25.8 | -17.2 | 2.0 | 16.5* | 18.5*
CCCN(CCC)CCN1CCN(C(=O)[C@H](CCc2ccccc2)NC(=O)[C@H]2O[C@@H](n3cnc4c(N)ncnc43)[C@H](O)[C@@H]2O)CC1 | . | 0.4 | . | 0.1 | . | -1.5 | . | .
CCCc1cc(=O)oc2c(CN3CCOCC3)c(O)ccc12 | -4.3 | 75.5* | -0.1 | -5.0 | 26.2 | 1.3 | 71.6* | 63.1*
O=C(O)c1cc2cccc(S(=O)(=O)N3CCOCC3)c2cc1O | 2.0 | 13.8* | -0.1 | -2.6 | -1.0 | 2.3 | 70.0* | 71.5*
COc1ccc2c(c1)[C@@H]1[C@H](CO2)[C@H](c2ccccc2)[C@]2(C)C(=O)NCC(=O)N12 | -3.9 | 0.3 | -1.8 | -3.4 | 3.7 | -0.6 | . | .
CN1CCCCC(NC(=O)C23CC4CC(CC(C4)C2)C3)C1=O (centres undefined) | . | -0.3 | . | 0.2 | . | 1.2 | . | .
COc1ccc(C(=O)NC(C)C2CC3CCC2C3)cc1 (centres undefined) | 1.4 | 0.3 | 0.9 | 0.6 | -0.6 | -1.3 | . | .
COC(=O)C1=C(C)N(C)C(C)=C(C(=O)OC)C1c1ccc(C(=O)OC)cc1 | -3.1 | 0.5 | 3.6 | 0.4 | 0.8 | -1.6 | . | .
COc1ccc(-c2cc(C(=O)N(C)CC(=O)Nc3ccccc3C(F)(F)F)c3ccccc3n2)cc1OC | . | 13.6* | . | -2.6 | . | 1.7 | 1.7 | 9.0*
O=C(NCCc1ccccc1)OCc1cn(Cc2cc(F)cc(F)c2)nn1 | . | 0.2 | . | -5.7 | . | . | . | .
O=C(Nc1c(-c2ccccc2)nc2ncccn12)c1ccccc1 | . | 12.7* | . | -0.8 | . | . | 59.8* | 13.6* | EDANS interf=i
O=C(Nc1nccs1)c1cc(N2CCOCC2)nc2ccccc12 | 0.6 | 18.2* | -2.6 | 4.0 | -3.8 | 1.3 | 14.3* | 12.4*
C=C(C)Cn1c2ccc(NC(=O)NCCc3ccccc3)cc2c(=O)n1C | . | 27.4* | . | -2.7 | . | 1.4 | 8.5 | 19.6*

Source: PubChem
